Laboratory results: the supplement of paper PMC7380943
Where a name gives a salt, the structure may show the parent alone.

test system: CLZ3 (HCA2 human fibroblast dual HR-NHEJ reporter); assay: NHEJ repair efficiency (GFP+ cells) relative to control (log10 fold); higher = more non-homologous end joining; conditions: 5 µM; doxycycline 0.5 ug/mL
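Also: compound given one day ahead of doxycycline, which switches on I-SceI endonuclease to cut the chromosomally integrated reporter and create DSBs.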

SMILES	NHEJ repair efficiency (log10)
C[C@H]1O[C@@H](O[C@H]2CC[C@@]3(C)[C@@H](CC[C@]4(C)[C@@H]3C=CC3=C5CC(C)(C)CC[C@]5(CO)[C@H](O)C[C@]34C)[C@]2(C)CO)[C@H](O)[C@@H](O[C@@H]2O[C@H](CO)[C@@H](O)[C@H](O)[C@H]2O)[C@H]1O [Saikosaponin B2]	0.0489
O=C1/C(=C2\Nc3ccccc3C2=O)Nc2ccccc21 [Indigo]	-0.108
C/C=C(/C)C(=O)O[C@@H]1[C@H](OC(=O)CC(C)C)c2c(ccc3ccc(=O)oc23)OC1(C)C [Praeruptorin C]	-0.0108
O=c1cc(-c2ccc(O)cc2)oc2cc(O)c([C@@H]3O[C@H](CO)[C@@H](O)[C@H](O)[C@H]3O)c(O)c12 [Isovitexin]	0.0409
C[C@H](CC(=O)C[C@@H](C)[C@H]1C[C@H](O)[C@@]2(C)C3=C(C(=O)C[C@]12C)[C@@]1(C)CCC(=O)C(C)(C)[C@@H]1C[C@@H]3O)C(=O)O [Ganoderic Acid A]	0.0922
COc1cc(-c2oc3cc(O)cc(O)c3c(=O)c2O[C@@H]2O[C@H](CO[C@H]3O[C@H](C)[C@@H](O)[C@H](O)[C@@H]3O)[C@@H](O)[C@H](O)[C@H]2O)ccc1O [Narcissoside; Isorhamnetin-3-O-β-D-rutinoside]	0.0544
O=C(C=Cc1ccc(O)c(O)c1)O[C@H]1[C@H](O)C[C@](O)(C(=O)O)C[C@H]1OC(=O)C=Cc1ccc(O)c(O)c1 [Isochlorogenic Acid C (4,5-Di-O-Caffeoylquinic Acid)]	0.021
O=Cc1ccc(CO)o1 [5-Hydroxymethyl-2-furaldehyde (5-HMF)]	-0.174
COc1ccccc1 [Anisole]	0.105
Oc1cc(O)c2c(c1)O[C@H](c1cc(O)c(O)c(O)c1)[C@H](O)C2 [(-)Epigallocatechin]	-0.0905
O=C(/C=C/c1ccc(O)c(O)c1)O[C@@H]1C[C@](OC(=O)/C=C/c2ccc(O)c(O)c2)(C(=O)O)C[C@@H](O)[C@H]1O [1,3-Di-O-Caffeoylquinic Acid]	-0.263
C/C=C/c1cc(OC)c2c(c1)C(C)C(c1ccc(O)c(OC)c1)O2 (stereo unspecified) [Dehydrodiisoeugenol]	-0.00267
COc1ccc2c(c1O)-c1c(O)c(OC)cc3c1[C@H](C2)[N+](C)(C)CC3 [Magnoflorine hydrochloride]	-0.0605
COc1c(O)cc2c(c1O)[C@@H]1O[C@H](CO)[C@@H](O)[C@H](O)[C@H]1OC2=O [Bergenin]	0.0025
O=c1cc(-c2ccccc2)oc2cc(O)cc(O)c12 [Chrysin]	0.01
c1ccc2c(c1)OC1c3ccccc3OCC21 (stereo unspecified) [Pterocarpan]	0.112
COc1cc(O)c(CC=C(C)C)c(O)c1C(=O)/C=C/c1ccc(O)cc1 [Xanthohumol]	0.0812
O=c1c(-c2ccc(O)cc2)coc2cc(O)ccc12 [Daidzein]	-0.0789
C[C@@H]1O[C@@H](O[C@H]2[C@H](O[C@H]3CC[C@@]4(C)[C@@H](CC[C@]5(C)[C@@H]4CC=C4[C@@H]6CC(C)(C)CC[C@]6(C(=O)O)CC[C@]45C)[C@]3(C)CO)OC[C@H](O)[C@@H]2O)[C@H](O)[C@H](O)[C@H]1O [α-Hederin]	-0.0243
Oc1cc(O)c2c(c1)O[C@H](c1ccc(O)c(O)c1)[C@H](O)C2 [Epicatechin (EC)]	-0.238
C[N+](C)(C)C[C@H](O)CC(=O)[O-] [L-Carnitine]	-0.0644
COc1ccc(/C=C/c2cc(O)cc(O[C@@H]3O[C@H](CO)[C@@H](O)[C@H](O)[C@H]3O)c2)cc1 [Desoxyrhaponticin]	0.161
Cc1ccc(C(C)C)c(O)c1 [Thymol]	0.108
CC(/C=C/C=C(\C)C(=O)O[C@@H]1O[C@H](CO[C@@H]2O[C@H](CO)[C@@H](O)[C@H](O)[C@H]2O)[C@@H](O)[C@H](O)[C@H]1O)=C\C=C\C=C(C)\C=C\C=C(/C)C(=O)O[C@@H]1O[C@H](CO[C@@H]2O[C@H](CO)[C@@H](O)[C@H](O)[C@H]2O)[C@@H](O)[C@H](O)[C@H]1O [Crocin]	-0.0374
Cc1c(O)c(C)c2c(c1O)C(=O)C[C@@H](c1ccc(O)cc1)O2 [Farrerol]	-0.0045
COC(=O)[C@@]1(C)CC[C@]2(C(=O)O)CC[C@]3(C)C(=CC[C@@H]4[C@@]5(C)C[C@H](O)[C@H](O)[C@@](C)(CO)[C@@H]5CC[C@]43C)[C@@H]2C1 [Phytolaccagenin]	0.0274
